AID923: qHTS Assay for Allosteric/Competitive Inhibitors of Caspase-1: Spectroscopic Profiling in AFC Spectral Region | compound fluorescence, AFC spectral region (405/520 nm) | Potency, µM (series often up to 57.5 µM), inactives show at the top dose fluorescence increase, usual class: activators | 1.1% of 75,000 active; note: potency is the fitted concentration of half-maximal effect; 0% is about no effect
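Titrations up to 57 uM read every 20 sec for 3 min (405/520 nm) with 50 nM caspase 1 and 5 uM Ac-WEHD-AFC, pH 7.5 HEPES buffer. Fluorescence-vs-time intercept gave baseline, scaled against on-plate AFC standard.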
HADH2 inhib: blocks human hydroxyacyl-CoA dehydrogenase type II; Q99714; recombinant HADH2, NADH fluorescence, beta-hydroxybutyryl-CoA; Potency, µM (top dose mostly 57.1 µM), inactives show top-dose activity change, negative = inhibition, hits mostly inhibitors; 3.4% of 73,000 active; note: potency is the fitted concentration of half-maximal effect; % is set by controls: 0 for no effect and ±100 for the full control effect; nearly all actives have a fitted effect of over 60% in size
Target sequence (Q99714 whole entry, looked up, one chain of several): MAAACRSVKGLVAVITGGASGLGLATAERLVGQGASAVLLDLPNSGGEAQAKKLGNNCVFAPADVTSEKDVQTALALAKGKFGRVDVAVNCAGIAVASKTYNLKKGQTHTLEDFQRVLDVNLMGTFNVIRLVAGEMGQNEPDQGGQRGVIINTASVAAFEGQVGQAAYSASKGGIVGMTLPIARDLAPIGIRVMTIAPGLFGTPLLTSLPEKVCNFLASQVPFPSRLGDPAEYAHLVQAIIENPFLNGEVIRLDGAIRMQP
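His-tagged recombinant enzyme from E. coli, 20 nM, preincubated 15 min RT with compound; reaction started with 1 mM NAD+ and 90 uM beta-hydroxybutyryl-CoA in 100 mM Tris-HCl pH 9.0. NADH fluorescence (ex 360/em 450) read over 4 min; last-minus-first difference.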
HSD17B inhib: blocks hydroxysteroid 17-beta dehydrogenase activity | Q99714 | recombinant HSD17B10, NADH fluorescence kinetic | Potency, µM (series often up to 57.1 µM), inactives show at the top dose activity change, negative = inhibition, actives largely listed as inhibitors | 7.6% of 75,000 active;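 note: the protocol describes HADH2 (HSD17B10) and not the HSD17B4 of the title; potency is the fitted concentration of half-maximal effect; % is set by controls: 0 for no effect and ±100 for the full control effect; nearly all actives have a fitted effect of over 70% in size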
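His-tagged E. coli-expressed HADH2 at 20 nM in 100 mM Tris-HCl pH 9.0 with 0.01 % Tween-20, preincubated 15 min with compound at room temperature. Reaction with 1 mM NAD+ and 90 uM beta-hydroxybutyryl coenzyme A; NADH fluorescence (360/450 nm) read kinetically over 4 min, last minus first point.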
4-MU autofl: compound fluoresces in the 4-MU spectral region | compound autofluorescence, 340/450 nm, 4-MU equivalents; stronger effect = higher value | max dye-equivalent concentration, M | 11% of 59,000 active | AID 589; in the data active = max dye-equivalent concentration above about 10 nM; inconclusive = mostly about 1.1 nM to 9.6 nM
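Intrinsic fluorescence at 340/450 nm (ex/em) was read after 15 min at room temperature in pH 8.0, 100 mM Tris. Each compound concentration expressed as 4-MU-equivalent concentration from a six-point 4-MU standard series on each plate.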
A350 autofl: compound fluoresces in the Alexa 350 spectral region | Compound autofluorescence, 340/450 nm, Alexa 350 dye-equivalents; stronger effect = higher value | max dye-equivalent concentration, M | 11% of 59,000 active; in the data active = max dye-equivalent concentration above about 10 nM; inconclusive = mostly about 1.1 nM to 9.6 nM
CRE Fsk mod: CRE-bla signaling modulation under forskolin stimulation; CHO CRE-bla reporter (cAMP response element driving beta-lactamase), forskolin EC10, beta-lactamase ratio; Potency, µM (doses to about 38.2 µM), inactives show top-dose activity change, negative = inhibition, usual class: activators; 2.5% of 71,000 active; active = well fitted activation curve with a large enough effect in the signal ratio, with a control signal flat, not every such curve was filed as active; inconclusive = small, poorly fitted or top-dose-only effect, or effect the other way, or a change in a side signal; the % refers to the signal ratio; note: potency is the fitted concentration of half-maximal effect; % of control where 0% means no effect
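CHO CRE-bla cells, overnight plating in Opti-MEM with 0.5% dialyzed FBS; cpd titration + EC10 NKH 477, 3 h 37 °C; CCF4 2 h RT; ex 405/em 460 vs 530 ratio → %Activity, AC50.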
* marks the source's active call; other numbers are inactive results; i = inactive; u = inconclusive; x = no result shown; ! = not active in a repeat; [ ] = remark or other dose. A selection: hits, their analogues and other compounds. The true share with any hit is near 14%. Unless noted, calls come from the whole dose curve; as a rule, active = well fitted curve in the direction sought with a large enough effect; inconclusive = small, poorly fitted or top-dose-only effect, or another doubt; inactive = no such curve, though single readings can be large; an effect the other way counts as inactive or inconclusive.

SMILES	AID923	HADH2 inhib	HSD17B inhib	4-MU autofl	A350 autofl	CRE Fsk mod
c1cncc(-c2nc3cc(Cc4ccc5oc(-c6cccnc6)nc5c4)ccc3o2)c1	3%	16%	-3%	i	i	0%
COc1ccc(S(=O)(=O)N2CCN(c3ccc4nnc(-c5ccc(F)cc5)n4n3)CC2)cc1	0%	14%	32µM*	x	x	u
Cc1c(Cl)cccc1Nc1ccccc1C(=O)O	-2%	-1%[25.6 µM]	-4%	u	1.2e-08M*!	13%[17.1 µM]
Cc1ccccc1-n1c(SCc2ccccn2)nc2n[nH]c(C)c2c1=N	-1%	-18%	-14%	i	i	1.3µM*
CCOC(=O)c1sc(NC(=O)c2cccs2)cc1C	17%	32µM*	32µM*	4e-07M*	4.3e-07M*	u
C=Cc1c(C)c2cc3[nH]c(cc4nc(cc5nc(cc1[nH]2)C(C)=C5CCC(=O)O)C(CCC(=O)O)=C4C)c(C)c3C=C	4%	13µM*	u	i	i	20%
O=C(CSc1ncnc2c1oc1ccccc12)Nc1cccc(Cl)c1	3%	-21%	2%	i	i	u
CCN1CCN(C(c2ccc(F)cc2)c2nnnn2Cc2cccs2)CC1 (stereo unspecified)	0%	-6%	-5%	i	i	-4%
CCCCCN=C(N)N/N=C/c1c[nH]c2ccc(OC)cc12	0%	x	3%	x	x	x
CCOC(=O)N1CCC(NC(=O)Cn2ncc3c4ccccc4n(C)c3c2=O)CC1	-1%	u	-6%	i	i	u
CCN(C(=O)c1cnc2scc(C)n2c1=O)c1ccccc1C	1%	-13%	-9%	x	x	-1%
COc1cc(C2C(C#N)=C(N)Oc3cc(N(C)C)ccc32)cc2c1OCO2 (stereo unspecified)	12%	3%	-14%	i	u	1.3µM*
O=C1C=CC(=O)C2=C1C1c3ccccc3C2c2ccccc21	-2%	0.1µM*	1µM*	x	x	x
Cc1cc(-c2cc(-c3ccc(Cl)cc3)nc(N)c2C#N)co1	x	x	x	1.7e-07M*	1.9e-07M*	x
Cc1cccc(N2CCN(c3nc4ccccc4n4cnnc34)CC2)c1C	1%	-1%	u	x	x	8%
COc1ccc2nc(-c3ccccc3)[nH]c2c1	2%	13µM*	25µM*	u	u	9%
CN(C)CCNc1oc(COc2cccc(Cl)c2)nc1C#N	8%	9%	-4%	i	u	12%
COC(=O)c1ccc(CC(=O)c2c(C)cc(O)cc2O)o1	2%	16µM*	u	i	i	-12%
COc1cc(OC)cc(C(=O)NCC2CCCO2)c1 (stereo unspecified)	0%	0%	10%	x	x	x
CCNc1nc(NC(C)C)nc(N(C#N)CCOc2ccc(Cl)cc2Cl)n1	2%	0%	u	i	i	u
Oc1cccc(O)c1O	1%	0.63µM*	-18%	x	x	-11%
Cc1ccc2cccc(S(=O)(=O)Nc3c(C)n(C)n(-c4ccccc4)c3=O)c2n1	2%	2%	2%	i	i	6%
O=C(CCC1N=C2c3ccccc3N=C(SCc3ccc(F)cc3)N2C1=O)NCc1ccco1 (stereo unspecified)	1%	u	u	6.1e-08M*	5.9e-08M*	-4%
CCOC(=O)c1cnc(-n2nc(C)cc2C)nc1N(CC)CC	0%	0%	4%	1.2e-08M*	1.5e-08M*	u
CSC1=C(C#N)C(CC(C)C)C2=C(CCCC2=O)N1 (stereo unspecified)	1%	8%	u	i	i	-3%
SMILES	AID923	HADH2 inhib	HSD17B inhib	4-MU autofl	A350 autofl	CRE Fsk mod
CCCCN1C(=O)CC(Nc2ccc(CC)cc2)C1=O (stereo unspecified)	-1%	1%	2%	i	i	u
COc1ccc(-c2nc3n(c(=O)c2C#N)CCCS3)cc1	4%	u	20µM*	u	u	u
CCOc1ccccc1N1CC(O)=C(c2nc3ccccc3s2)C1=N	0%	u	u	i	i	-7%
O=C(c1ccco1)N1CCC2(CCCN(c3ccccn3)C2)CC1	1%	-6%	u	i	i	-10%
COc1ccccc1-c1cc(NCc2cccnc2)ncn1	0%	u	u	i	i	u
O=C(Nc1ccc2oc(-c3ccccc3)nc2c1)c1ccncc1	-3%	11%	-19%	x	x	u
Cn1c(=O)oc2cc(S(=O)(=O)N3CCCC(C(=O)NCC4COc5ccccc5O4)C3)ccc21 (stereo unspecified)	2%	8%	-1%	x	x	-14%
C=CCO[C@@H](Cn1ccnc1)c1ccc(Cl)cc1Cl	3%[25.7 µM]	-6%[25.6 µM]	-1%[25.6 µM]	i	u	5%[17.1 µM]
c1ccc(N2CCN(c3ccccc3)C2c2cccs2)cc1	4%	5%	6%	x	x	u
CCOc1ccc2nc(NC(=O)CSc3nc4c(c(=O)n(C)c(=O)n4C)n3C(C)C)sc2c1	0%	44%	-1%	i	i	4µM*
Cc1nnc(SCC(=O)Nc2sccc2C(N)=O)n1Cc1ccccc1	-1%	-9%	-11%	i	i	u
CCCCNc1nc(C)nc2c1nc(-c1ccccc1)n2CCCN(CC)CC	-2%	u	25µM*	x	x	12%
CN1CCN(C(=O)c2cc3nc(-c4ccc(F)cc4)cc(C(F)(F)F)n3n2)CC1	15%	9%	-9%	x	x	u
Cc1cc(C)c(NC(=O)OCCN2CCOCC2)c(C)c1	x	x	x	8.8e-08M*	1e-07M*	x
Cc1nnc2c(-c3ccccc3)nc3ccccc3n12	2%	5%	u	x	x	u
COC(=O)c1ccc(CSc2ncnc3c2oc2ccccc23)o1	2%	-6%	-6%	i	i	2.5µM*
CCOc1ccc2nc(C(C)O)[nH]c2c1 (stereo unspecified)	3%	-8%	-9%	1.4e-08M*	1.7e-08M*	1%
Cc1ccc(OCCn2c(NC(=O)c3ccco3)nc3ccccc32)cc1	1%	23%	6.3µM*	u	u	18%
CC1=C/C(=C/N(C)c2ccccc2)C(=O)S1	8%	6.3µM*	16µM*	i	i	-16%
